Values joined by “and” are separate entries in the source; they are usually repeats but may differ in a detail not shown here. Identical values can stand only once. Results filed as inconclusive are left out. Active and inactive are the calls of the source. Calls come from the whole dose curve.
Tests used:
[1] = target: Acetylcholinesterase (Homo sapiens) (UniProt P22303); assay: Acetylcholinesterase (AChE) small molecule antagonists: colormetric cell-based qHTS assay (AID 1347395); note: nearly all actives have a fitted effect of over 30% in size; note: potency is the fitted concentration of half-maximal effect
Acetylcholinesterase (Homo sapiens), sequence (P22303 whole entry, looked up): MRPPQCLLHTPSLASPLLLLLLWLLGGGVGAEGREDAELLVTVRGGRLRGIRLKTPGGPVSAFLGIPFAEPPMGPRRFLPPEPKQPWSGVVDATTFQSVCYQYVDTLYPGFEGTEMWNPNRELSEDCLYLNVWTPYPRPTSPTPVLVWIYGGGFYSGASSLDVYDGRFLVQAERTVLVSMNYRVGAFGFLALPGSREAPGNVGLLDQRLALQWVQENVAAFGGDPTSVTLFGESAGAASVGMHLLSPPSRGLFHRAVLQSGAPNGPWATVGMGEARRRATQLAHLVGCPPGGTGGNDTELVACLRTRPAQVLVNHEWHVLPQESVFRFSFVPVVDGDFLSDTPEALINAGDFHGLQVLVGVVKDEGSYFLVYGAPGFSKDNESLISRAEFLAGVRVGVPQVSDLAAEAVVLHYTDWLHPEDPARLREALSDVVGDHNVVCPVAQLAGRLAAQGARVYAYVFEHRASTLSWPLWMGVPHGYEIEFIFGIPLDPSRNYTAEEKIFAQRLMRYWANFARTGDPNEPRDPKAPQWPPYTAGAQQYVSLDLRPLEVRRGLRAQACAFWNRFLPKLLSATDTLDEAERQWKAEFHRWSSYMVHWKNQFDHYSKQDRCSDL
Method in brief: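 Neuroblastoma line SH-SY5Y supplied the enzyme; cells were preincubated with compound for 30 min at 37 C and 5% CO2. Acetylthiocholine with DTNB was then added for 90 min at 37 C, and thiocholine was measured by colour.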

[2] = target: Acetylcholinesterase (Homo sapiens) (UniProt P22303); assay: Acetylcholinesterase (AChE) small molecule antagonists: enzyme-based qHTS assay (AID 1347397); details: Potency: AChE enzyme activity inhibition; outcome: AChE enzyme activity inhibition; note: nearly all actives have a fitted effect of over 55% in size; note: potency is the fitted concentration of half-maximal effect
Method in brief: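 rhAChE 50 mU/mL (dispensed) + cpd or DMSO, 30 min RT; add DTNB/acetylthiocholine cocktail, 10 min RT; colorimetric thiocholine readout. qHTS, 1536-well format.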

[3] = target: Acetylcholinesterase (Homo sapiens) (UniProt P22303); assay: Acetylcholinesterase (AChE) small molecule antagonists: fluorescence cell-based qHTS assay (AID 1347398); details: Potency: AChE activity; outcome: AChE activity; note: nearly all actives have a fitted effect of over 50% in size; note: potency is the fitted concentration of half-maximal effect
Method in brief: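 Read-out is Thiolite Green fluorescence at Ex/Em = 490/520 nm, formed by reaction with thiocholine released when cellular AChE in SH-SY5Y cells hydrolyzes acetylthiocholine. Compounds were preincubated 30 min at 37 C before substrate.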

[4] = target: Acetylcholinesterase (Homo sapiens) (UniProt P22303); assay: Acetylcholinesterase (AChE) small molecule antagonists: enzyme-based qHTS assay with human liver microsomes (AID 1347399); details: Potency: qHTS inhibition; outcome: qHTS inhibition; note: nearly all actives have a fitted effect of over 60% in size
Method in brief: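 Recombinant human AChE (50 mU/mL in the enzyme mix) and human liver microsomes (0.25 mg/mL final) were preincubated with compound and NADPH (0.25 mg/mL final) for 30 min at 37 C. Acetylthiocholine/DTNB was then added; thiocholine was read colorimetrically after 10 min at room temperature.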

Measured: Potency

CC(=O)CC(C)(C)O
inactive: all assays above

CCCc1ccccc1
inactive: all assays above

Nc1ccc(N)c(Cl)c1
active: [1] 8.92 µM and 22.4 µM | [2] 8.92 µM and 8.94 µM | [3] 5.63 µM and 10 µM
inactive: [4]

C/C=C/CO
inactive: all assays above

CCCCC(CC)CN=C(N)NC(N)=NCCCCCCN=C(N)NC(N)=NCC(CC)CCCC (stereo not given)
active: [2] 17.4 µM | [3] 13.8 µM
inactive: [1] | [4]

O=C1CCCC(=O)O1
inactive: all assays above

CC[C@]12CCCN3CCc4c(n(c5ccccc45)[C@@](O)(C(=O)OC)C1)[C@@H]32
inactive: all assays above

COc1ccccc1/C=C/C=O
inactive: all assays above

C[C@@H](C1=C(CCN(C)C)Cc2ccccc21)c1ccccn1
inactive: all assays above

CN(C/C=C/C#CC(C)(C)C)Cc1cccc2ccccc12
inactive: all assays above

CCOC(=O)OC(C)OC1=C(C(=O)Nc2ccccn2)N(C)S(=O)(=O)c2ccccc21 (stereo not given)
inactive: all assays above

CC(C)(O)C#CC(C)(C)O
inactive: all assays above

CCCC(=O)OCCC(C)CCC=C(C)C (stereo not given)
inactive: all assays above

CCOc1ccc(NC(=O)CC(C)O)cc1 (stereo not given)
inactive: all assays above

Fc1ccccc1[C@@H](F)COC1CCC(Nc2ncnc3[nH]ncc23)CC1 (stereo not given in full)
inactive: all assays above

c1cc(CN2CCCCC2)cc(OCCCNc2nc3ccccc3s2)c1
inactive: [4]
active: [1] 15.5 µM | [2] 27.5 µM | [3] 13.8 µM

CCCOCC(C)O (stereo not given)
inactive: all assays above

CC(=O)OCCOCCOCCOC(C)=O
inactive: all assays above

CC[C@H](NC(C)C)[C@H](O)c1ccc(O)c2[nH]c(=O)ccc12
inactive: all assays above

C=C(C)C(=O)OCCCCCCOC(=O)C(=C)C
inactive: all assays above

O=C1CCCCCCCCCCCC(=O)OCCO1
inactive: all assays above

c1ccc(CNCCNCc2ccccc2)cc1
inactive: all assays above

O=C(Cl)c1ccc(F)c(Cl)c1
inactive: all assays above

OCC#CCO
inactive: all assays above

CCCNC(=O)NS(=O)(=O)c1ccc(Cl)cc1
inactive: all assays above

CN1CCN(C2Cc3ccccc3Sc3ccc(Cl)cc32)CC1 (stereo not given)
inactive: all assays above

CCCCC(CC)COC(=O)c1ccc(O)cc1 (stereo not given)
inactive: all assays above

CO[C@@]1(NC(=O)C(C(=O)O)c2ccc(O)cc2)C(=O)N2C(C(=O)O)=C(CSc3nnnn3C)CO[C@@H]21 (stereo not given in full)
inactive: all assays above

CCOc1ccc(NC(=O)CC(C)=O)cc1
inactive: all assays above

O=C(O)c1snc(Cl)c1Cl
inactive: all assays above

CCC(=O)OCCC(C)CCC=C(C)C (stereo not given)
inactive: all assays above

C=C1C(=C/C=C2\CCC[C@]3(C)[C@@H]([C@H](C)/C=C/[C@@H](O)C4CC4)CC[C@@H]23)C[C@@H](O)C[C@@H]1O
inactive: all assays above

CC(O)CNCC(C)O (stereo not given)
inactive: all assays above

CC/C=C\CCOC(=O)c1ccccc1O
inactive: all assays above

CCCCCC(=O)OCCc1ccccc1
inactive: all assays above

Oc1ccc2ccccc2c1N=Nc1ccccc1
inactive: all assays above

C=CC(C)(O)CC/C=C(\C)CC (stereo not given)
inactive: all assays above

NC(N)=S
inactive: all assays above

CCCCC(CC)COCCCN (stereo not given)
inactive: all assays above

O=C(O)c1cc(C(=O)O)cc(S(=O)(=O)O)c1
inactive: all assays above

CC(=O)OCCOC(C)=O
inactive: all assays above

COC(=O)c1ccccc1
inactive: all assays above

COC(=O)CCCC(=O)O
inactive: all assays above

CCc1cccc(CC)c1
inactive: all assays above

CC(=O)OC(C)(C)C1CC=C(C)CC1 (stereo not given)
inactive: all assays above

CCN(CC#N)c1cccc(C)c1
inactive: all assays above

N[C@@H](Cc1cc(I)c(O)c(I)c1)C(=O)O
inactive: all assays above

NNc1nnc(NN)c2ccccc12
inactive: all assays above

O[C@@H]1CO[C@H]2[C@@H]1OC[C@@H]2O
inactive: all assays above

O=C(O)Cc1c[nH]c2ccccc12
inactive: all assays above

CC(C)(C)OC=O
inactive: all assays above

CCCCCCCC(=O)OCC(O)CO (stereo not given)
inactive: all assays above

CC(=O)O[C@]1(C(C)=O)CC[C@H]2[C@@H]3C=C(Cl)C4=CC(=O)CC[C@]4(C)[C@H]3CC[C@@]21C
inactive: all assays above

NC(=O)c1cnccn1
inactive: all assays above

CCOc1cccc(-n2cc(C(=O)N3CCN(c4cc(C(=O)O)c5ccccc5c4)CC3)nc2-c2ccc(C)cc2)c1
inactive: all assays above

CCCCCCCCCCCCCO
inactive: all assays above

CN1C(C)(C)CC(O)CC1(C)C
inactive: all assays above

CCCCCc1cccc(=O)o1
inactive: all assays above

C=C(C)[C@@H]1CC=C(C)C(=O)C1
inactive: all assays above

CC(=O)CCc1ccc(OC(C)=O)cc1
inactive: all assays above

Reference: PubChem BioAssay (Tox21)
